Consider one compound from PubChem BioAssay AID2157 (National Center for Advancing Translational Sciences (NCATS), 2009).

For this test, the target named is Polyunsaturated fatty acid lipoxygenase ALOX15 (Homo sapiens) (UniProt P16050). The test is described as follows: Confirmation qHTS Assay for Inhibitors of 15-hLO (15-human lipoxygenase). The settings on record: purified enzyme, xylenol orange hydroperoxide absorbance; hits give low values. An excerpt:
Assay Provider: Holman, T.R., University of California, Santa Cruz Screening Center PI: Austin, Christopher P. Screening Center: NIH Chemical Genomics Center Human lipoxygenase 15hLO-1 is a member of the closely related lipoxygenase family of enzymes which catalyze the site-specific oxidation of arachidonic acid to various hormone precursor molecules and as such is a candidate for drug development in a variety of disease areas, such as cancer and inflammation. Inhibition of 15hLO-1 activity was screened by utilizing arachidonic acid as a substrate. The extent of hydroperoxide product formation was measured by a secondary chromogenic reaction in which xylenol orange (XO, Sigma-Aldrich, cat. number 39,818-7) reacts with the ferric ions produced from the reaction between the hydroperoxide and ferrous ions. The Fe(III)-XO complex is characterized with red-shifted absorbance at 560 nm. A purified preparation of human 15hLO-1 was supplied by Professor Ted Holman, University of California, Santa Cruz. This assay includes some confirmation and follow-up compounds for related primary screening assay AID 887.
Assay Protocol: Buffer: 25 mM Hepes pH 7.5, 0.01% Triton X-100. […] The absorbance at 405 and 573 nm were measured using ViewLux (Perkin-Elmer) High-throughput CCD imager and absorbance protocol settings. The 573-to-405 absorbance ratio was used to compute reaction progress.
(In general: In qHTS, concentration-response curves come from the screen itself.)

Results filed as inconclusive are left out. Values without a mark were called inactive. The call rests on the fitted dose curve; in most records, active means well fitted inhibition curve with a large enough effect; inconclusive means small, poorly fitted or top-dose-only effect; inactive means no such curve, though single readings can be large or run the other way.

Chain of Polyunsaturated fatty acid lipoxygenase ALOX15 (Homo sapiens) (P16050 whole entry, looked up): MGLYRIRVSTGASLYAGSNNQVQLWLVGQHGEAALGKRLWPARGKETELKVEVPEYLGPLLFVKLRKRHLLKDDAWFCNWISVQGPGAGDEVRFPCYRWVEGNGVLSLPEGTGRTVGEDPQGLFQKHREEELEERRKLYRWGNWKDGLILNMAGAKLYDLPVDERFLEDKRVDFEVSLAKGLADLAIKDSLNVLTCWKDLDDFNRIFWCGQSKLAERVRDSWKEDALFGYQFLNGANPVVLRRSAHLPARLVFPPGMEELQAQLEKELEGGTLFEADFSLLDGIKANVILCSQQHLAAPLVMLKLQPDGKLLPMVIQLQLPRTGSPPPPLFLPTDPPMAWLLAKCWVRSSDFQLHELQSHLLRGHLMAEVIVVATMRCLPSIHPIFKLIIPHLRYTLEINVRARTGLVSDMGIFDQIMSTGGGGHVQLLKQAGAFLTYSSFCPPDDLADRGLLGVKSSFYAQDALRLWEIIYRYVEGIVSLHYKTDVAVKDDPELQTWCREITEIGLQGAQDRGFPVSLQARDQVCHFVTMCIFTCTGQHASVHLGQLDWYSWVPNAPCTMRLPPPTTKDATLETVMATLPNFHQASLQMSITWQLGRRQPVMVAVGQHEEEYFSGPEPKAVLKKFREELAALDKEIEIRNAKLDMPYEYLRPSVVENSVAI

In the case of `CCC(C)C(=O)c1c(O)c(C)c2oc3c(C)c(O)c(C(=O)C(C)CC)c(O)c3c2c1O` (stereo unspecified), the max response was -17.1%.
